Results: PubChem BioAssay (NCI)
This is part of a sample that, as a whole, favours compounds with a hit. Of some 83,000 tested, about 20% had one in any assay.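 Treatment: one concentration, 48 hours, 96-well format. Scoring: percent growth, with anything below 10 considered active.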 Values without a mark were called inactive. Calls of active or inactive are those of the source.

Legend:
Assay in all cases: NCI-60 one-dose screen, 48 h (100 = growth as untreated, 0 = no growth, -100 = all killed)
Conditions in all cases: 10 µM unless noted
[1] = tested on: SK-MEL-2 melanoma
[2] = tested on: SN12C renal
[3] = tested on: UO-31 renal
[4] = tested on: TK-10 renal
[5] = tested on: ACHN renal
[6] = tested on: CAKI-1 renal
[7] = tested on: A498 renal
[8] = tested on: CCRF-CEM leukemia
[9] = tested on: MOLT-4 leukemia
[10] = tested on: EKVX NSCLC

Row | SMILES | growth [1] | growth [2] | growth [3] | growth [4] | growth [5] | growth [6] | growth [7] | growth [8] | growth [9] | growth [10] [%]
1 | OB1OCc2cc(/C=C/c3cccc(C(F)(F)F)c3)ccc21 | 60.2% | 15.2% | -28.6% (active) | -19.3% (active) | -91.6% (active) | -46% (active) | 6.25% (active) | 7.57% (active) | -3.42% (active) | –
2 | COc1ccc(-c2nc3cc(C(=O)NCc4ccccc4)ccc3n2C2CCCCC2)cc1 | 91.3% | 94.6% | 61.6% | 90.9% | 74.3% | 70.5% | 82.4% | – | 66.6% | –
3 | O=C1NC2(Nc3ccccc31)C(=O)Nc1c(Cl)cc(Cl)cc12 (stereo not given) | 119% | 106% | 78.5% | 206% | 107% | 85.1% | – | 103% | 93% | –
4 | COc1cc2c(c(OC)c1OC)CCC(c1cccc(C(=O)Nc3cccc(Cl)c3)c1)O2 (stereo not given) | 58.3% | 50% | 40.8% | 70.4% | 65.4% | 84.8% | 6.84% (active) | 37.8% | 30.4% | –
5 | O=C1c2c(c3c4ccccc4[nH]c3c3ccc4ccccc4c23)C(=O)N1CCN1CCOCC1 | 69.9% | 30.2% | 27.6% | 71.2% | 15.3% | 32.8% | 61.4% | 10.9% | 6.38% (active) | –
6 | Nc1cc(C(=O)NC[C@H]2CN(c3ccc(N4CCC(C(=O)O)CC4)cc3)C(=O)O2)ccc1Cl | 115% | 98.8% | 80.4% | 104% | 101% | 87.7% | 95.8% | 104% | 99.4% | –
7 | CCc1ccccc1-n1c(-c2ccc(OC)cc2)cc(-c2ccc(OC)cc2)c(C#N)c1=O | 90.2% | 89.8% | 88.3% | – | 61.6% | 77.9% | – | 127% | 133% | 94.1
8 | Cn1ccnc1C(=O)/C=C/c1ccc(C(=O)Nc2ccc(Cl)cc2)cc1 | 82.4% | 0.398% (active) | -74.7% (active) | 16.9% | -39.9% (active) | -2.07% (active) | 19.5% | 8.42% (active) | 5.13% (active) | –
9 | Nc1n[nH]c2ccc([C@H]3[C@@H]4C5CCC(C5)[C@@H]4c4c(ccc5[nH]ncc45)N3S(=O)(=O)C3CC3)cc12 (stereo not given in full) | 53.2% | 29.1% | 43% | 61.7% | 18.5% | 26.2% | -29.2% (active) | 16.2% | 19% | –
10 | CNC(=O)c1[nH]cc(-c2ccc(OC)cc2)c1-c1cc(OC)c2c(c1OC)OCO2 | 105% | 96.8% | 82.9% | 108% | 97.7% | 83.6% | 109% | – | 109% | –
11 | COc1ccc(C2=C(Nc3ccc(C(=O)Nc4ccccc4)cc3)C(=O)N(C)C2=O)cc1 | 85.1% | 99.2% | 71.8% | 95.4% | 89.9% | 80.9% | 116% | 85.4% | 76.7% | –
12 | COC(=O)c1c2c(c(C)[n+]([O-])c1C)C(=O)C(NCc1cccc(OC)c1)=CC2=O | 64.3% | 2.9% (active) | 76.8% | – | 47.8% | 55.7% | 108% | 16.3% | 3.8% (active) | –
13 | O=C(Nc1nc2ccc(C(=O)N3CCN(/C=C/c4ccccc4)CC3)cc2s1)c1ccc(NCCc2ccccc2)c([N+](=O)[O-])c1 | 87.6% | 61.3% | 37.8% | 87.7% | 80.9% | 50.6% | 48.3% | 22.8% | 27.4% | –
14 | Cc1c2cnccc2c(C)c2c1c1cc(C#N)ccc1n2C | -75.4% (active) | -5.29% (active) | -4.29% (active) | – | -2.32% (active) | 6.63% (active) | -65.6% (active) | -16.8% (active) | -11.2% (active) | –
15 | Oc1c(I)cc(I)cc1CNCc1ccccn1 | 35.7% | 38.4% | 5.01% (active) | 23.4% | 24.6% | 15.4% | 62.4% | 23.6% | 16.2% | –
16 | COc1cc2ncnc(Nc3ccc(F)c(Cl)c3)c2cc1OCC(=O)N1CCN(c2ccccc2)CC1 | 102% | 80.4% | 46.5% | – | 50.6% | 50.6% | 61.2% | 103% | 90.3% | –
17 | COc1ccc(-c2ccc(=O)oc2-c2cc(OC)c(OC)c(OC)c2)cc1O | 39.6% | 25.7% | 32.4% | 68% | 38.9% | -15.8% (active) | -39.7% (active) | 7.05% (active) | 2.3% (active) | –
18 | C=C1C(=O)O[C@H]2[C@H]1CC/C(COC(=O)/C=C\C(=O)NCc1ccc(Cn3c(=O)sn(CCI)c3=O)cc1)=C\CC[C@@]1(C)O[C@@H]21 | 75% | 57.9% | 55.1% | 19.4% | 15.9% | 25.7% | 143% | -28.2% (active) | 3.38% (active) | –

Row | SMILES | growth [1] | growth [2] | growth [3] | growth [4] | growth [5] | growth [6] | growth [7] | growth [8] | growth [9] | growth [10] [%]
19 | COc1cc(OC)c(/C=C/C(=O)c2c(OC)cccc2OC)c(OC)c1 | -14.9% (active) | 24.1% | 28.9% | 33.5% | 19.6% | 14.8% | 21.4% | 16.2% | 18.6% | –
20 | COc1cc2c(cc1OCCCN1CCN(CCCOc3cc4c(cc3OC)C(=O)N3CCC[C@H]3C=N4)CC1)C=CC(C)(C)O2 | -77% (active) | -65.7% (active) | -58.8% (active) | -83.6% (active) | 4.25% (active) | -71% (active) | -100% (active) | -48.6% (active) | – | –
21 | COc1ccc(/C=N/NC(=O)c2ccc(-n3cc(-c4ccccc4)nn3)cc2)cc1OC | 108% | 103% | 108% | 113% | 98% | 81% | 100% | 99.2% | 95.6% | –
22 | COC(=O)CC[C@H](C)[C@H]1CC[C@H]2[C@@H]3CC[C@@H]4CC5(CC[C@]4(C)[C@H]3CC(=O)[C@]12C)Nc1ccccc1NC5=NC(C)(C)C (stereo not given in full) | 90.9% | 87.9% | 88.7% | 97.4% | 86.4% | 59.2% | 63.5% | 54.7% | 54.6% | –
23 | CC(C)=CCCC(C)c1ccc(C)c2c1OCN(CCCCCO)C2 (stereo not given) | 92.7% | 78.6% | 57% | 73.7% | 94.1% | 78.1% | 75.3% | 96% | 66.5% | –
24 | COc1ccc(-c2noc(C(=O)O)c2-c2cc(OC)c(OC)c(OC)c2)cc1 | 13.8% | 38.4% | 38.8% | 46.4% | 34.7% | 22.6% | 31.6% | 7.85% (active) | 25.7% | –
25 | C[C@@H](CO)[C@@H]1CCC=C2CC[C@]3(C)[C@H](CC[C@@H]4[C@@]5(C)CCCNC(C)(C)[C@@H]5CC[C@]43C)[C@H]21 | 52.1% | 67.3% | 79.7% | 82% | 87.2% | 47% | 76.6% | 26.2% | 10.3% | –
26 | CCCC/C=C/[C@@H]1C[C@H]1CCO | 98.7% | 94.3% | 87% | 96.4% | 104% | 98.9% | 102% | – | 103% | –
27 | Clc1ccc(/C=N\N=C\c2ccc(Cl)c(Cl)c2)cc1Cl | 18.4% | 87.3% | 77.4% | – | -3.05% (active) | 33% | – | 83.1% | 93.1% | 111
28 | COC(=O)CC[C@@H]1O[C@@H](c2cccc(C(F)(F)F)c2)[C@@H](O)[C@H]1O | 103% | 106% | 92.9% | – | 103% | 94% | 106% | 109% | 104% | –
29 | Cc1cn(-c2cc(NC(=O)c3cccc(C#Cc4cccc5[nH]nc(N)c45)c3)cc(C(F)(F)F)c2)cn1 | 22.5% | 29.9% | 9.11% (active) | 78.8% | 21.5% | 75.7% | 35.1% | 15% | 20.7% | –
30 | NC(=O)c1cccc(-n2ccc3cc(NC(=O)c4ccc(N5CCOCC5)c(C(F)(F)F)c4)ccc32)n1 | 71% | 73.5% | 36.5% | – | 46.6% | 39.7% | 15.7% | 34.4% | 52.5% | –
31 | O=C1/C(=C/c2cn(-c3ccccc3)nc2-c2ccccc2)SC(=S)N1C1CCCCC1 | 108% | 92.9% | 94.2% | 117% | 102% | 85.2% | 66.9% | 107% | 108% | –
32 | N#CC1=C(N)Oc2c(c(=O)[nH]c3ccc(Cl)cc23)C12C(=O)c1ccccc1C2=O | 115% | 94.8% | 70.2% | 129% | 95.1% | 80.5% | 88% | 107% | 116% | –
33 | C=CCc1c(O)c(C(=O)/C=C/c2ccccc2)c(OC)c2ccoc12 | 11.5% | 57% | 50.9% | 38.8% | 51.7% | 13.1% | -10.9% (active) | 21.3% | 15.3% | –
34 | O=C(/C=C/c1cccs1)Nc1ncc(Cc2ccccc2F)s1 | – | 41.3% | 36.2% | – | 31.5% | 23% | 4.45% (active) | 14.4% | 26% | 26.1
35 | O=C(OC(CO)C(=O)NC12CC3CC(CC(C3)C1)C2)c1ccc(Cl)cc1 (stereo not given) | – | 109% | 88.7% | 102% | 100% | 99.4% | 103% | 88.8% | 98.7% | 96.9
36 | N#Cc1ccc(O)c(C2=NCC(c3cccc(Oc4ccccc4)c3)O2)c1 (stereo not given) | – | 33.3% | -6.42% (active) | 3.38% (active) | 17.5% | 6.87% (active) | 50.9% | 14.4% | – | 24
